From PubChem BioAssay AID1159580 (chemical genetic matrix, 2015)
“And” between values parts separate entries of the source, which are not always exact repeats. Identical values can stand only once. Among all 5,500 compounds or so, about 2,000 (36%) were called active. Roughly 18% stayed inconclusive and do not appear here. Rule as the data show it: active = normalized growth mostly below about 0.91 (no sharp cut-off); inconclusive = no clear call, values can overlap the other calls; inactive = mostly above about 0.92. This is one part of the list.

Assay: chemical genetic growth profiling, strain panel (AID 1159580);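 also: tested at 20 µM; growth read once vehicle control cultures reached saturation at 30 °C; 1 = growth at the plate median or of vehicle wells; lower values mean less growth of the strain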
Details: S. cerevisiae deletion strains, growth OD

Measured: normalized growth

C[C@@H]1CCC2[C@](C)(CO)[C@@H](O)CC[C@]2(C)[C@@]12CC[C@@](CO)(CCO)O2 (stereo partly specified)
inactive: locus YAL021C, strain ccr4, active compounds read low 0.991 | locus YAL026C, strain drs2, active compounds read low 0.985 | locus YAL030W, strain snc1, active compounds read low 0.987 | locus YBL061C, strain skt5, active compounds read low 0.967 | locus YBR009C, strain hhf1, active compounds read low 0.977 | locus YBR021W, strain FUR4, active compounds read low 0.998 | locus YBR023C, strain chs3, active compounds read low 0.983 | locus YBR171W, strain sec66, active compounds read low 0.965 | locus YBR229C, strain ROT2, active compounds read low 0.997 | locus YBR231C, strain swc5, active compounds read low 0.997 | locus YBR279W, strain paf1, active compounds read low 0.991 | locus YCL011C, strain gbp2, active compounds read low 0.994 | locus YCL016C, strain dcc1, active compounds read low 0.989 | locus YCL029C, strain bik1, active compounds read low 0.986 | locus YCL061C, strain MRC1, active compounds read low 0.975 | locus YCL069W, strain vba3, active compounds read low 0.979 | locus YCR088W, strain abp1, active compounds read low 0.979 | locus YDL005C, strain med2, active compounds read low 0.972 | locus YDL035C, strain GPR1, active compounds read low 1.02 | locus YDL040C, strain nat1, active compounds read low 0.972 | locus YDL074C, strain BRE1, active compounds read low 1 | locus YDL101C, strain DUN1, active compounds read low 1 | locus YDL134C, strain PPH21, active compounds read low 1.04 | locus YDL185W, strain tfp1, active compounds read low 0.987 | locus YDL192W, strain arf1, active compounds read low 0.994 | locus YDR001C, strain nth1, active compounds read low 0.986 | locus YDR069C, strain doa4, active compounds read low 0.963 | locus YDR101C, strain arx1, active compounds read low 0.995 | locus YDR137W, strain rgp1, active compounds read low 1.01 | locus YDR159W, strain sac3, active compounds read low 0.933 | locus YDR162C, strain NBP2, active compounds read low 1.06 | locus YDR195W, strain ref2 0.959 | locus YDR297W, strain sur2, active compounds read low 0.996 | locus YDR318W, strain mcm21, active compounds read low 0.994 | locus YDR334W, strain swr1, active compounds read low 0.976 | locus YDR335W, strain msn5, active compounds read low 0.978 | locus YDR388W, active compounds read low 0.974 | locus YDR392W, strain spt3, active compounds read low 0.975 | locus YDR502C, strain sam2, active compounds read low 1.01 | locus YEL003W, strain gim4, active compounds read low 0.974 | locus YEL037C, strain rad23, active compounds read low 0.968 | locus YEL061C, strain CIN8 (second series), active compounds read low 0.98 | locus YEL061C, strain CIN8, active compounds read low 1.01 | locus YER015W, strain faa2, active compounds read low 0.99 | locus YER016W, strain bim1, active compounds read low 0.981 | locus YER110C, active compounds read low 0.983 | locus YER111C, strain swi4, active compounds read low 0.959 | locus YER155C, strain BEM2 (second series), active compounds read low 0.958 | locus YER155C, strain BEM2, active compounds read low 0.993 | locus YER167W, strain BCK2, active compounds read low 1 | locus YFR010W, strain ubp6, active compounds read low 0.957 | locus YGL078C, strain dbp3, active compounds read low 0.985 | locus YGL086W, strain mad1, active compounds read low 1.03 | locus YGL167C, strain pmr1, active compounds read low 0.976 | locus YGL173C, strain kem1, active compounds read low 0.979 | locus YGL227W, strain vid30, active compounds read low 0.978 | locus YGL240W, strain doc1, active compounds read low 0.966 | locus YGL248W, strain PDE1, active compounds read low 1 | locus YGL253W, strain hxk2, active compounds read low 0.944 | locus YGR078C, strain PAC10, active compounds read low 1.03 | locus YGR135W, strain pre9, active compounds read low 0.983 | locus YGR229C, strain SMI1, active compounds read low 1.04 | locus YGR252W, strain gcn5, active compounds read low 1.02 | locus YHR013C, strain ard1, active compounds read low 0.959 | locus YHR027C, strain rpn1, active compounds read low 0.983 | locus YHR030C, strain SLT2, active compounds read low 1 and 0.991 | locus YHR079C, strain IRE1 (second series), active compounds read low 0.981 | locus YHR079C, strain IRE1, active compounds read low 0.99 | locus YHR094C, strain hxt1, active compounds read low 0.982 | locus YHR129C, strain ARP1, active compounds read low 1 | locus YHR142W, strain chs7, active compounds read low 0.977 | locus YHR200W, strain rpn10, active compounds read low 0.985 | locus YIL066C, strain RNR3, active compounds read low 1.02 | locus YIL073C, strain SPO22, active compounds read low 0.979 | locus YIL125W, strain kgd1, active compounds read low 0.975 | locus YIR030C, strain dcg1, active compounds read low 0.991 | locus YJL092W, strain hpr5, active compounds read low 0.977 | locus YJL095W, strain BCK1 (second series), active compounds read low 0.983 | locus YJL095W, strain BCK1, active compounds read low 1.04 and 0.955 | locus YJL115W, strain asf1, active compounds read low 0.986 | locus YJL129C, strain trk1, active compounds read low 0.966 | locus YJL134W, strain LCB3, active compounds read low 0.991 | locus YJL154C, strain vps35, active compounds read low 0.982 | locus YJL164C, strain tpk1, active compounds read low 1 | locus YJL166W, strain qcr8, active compounds read low 0.98 | locus YJL168C, strain set2, active compounds read low 0.989 | locus YJL187C, strain SWE1 (second series), active compounds read low 1 | locus YJL187C, strain SWE1, active compounds read low 0.981 | locus YJR043C, strain POL32, active compounds read low 1.04 | locus YJR066W, strain TOR1, active compounds read low 0.976 | locus YJR075W, strain HOC1, active compounds read low 1.04 | locus YKL009W, strain mrt4, active compounds read low 0.976 | locus YKL068W, active compounds read low 0.986 | locus YKL085W, strain MDH1 (second series), active compounds read low 0.99 | locus YKL085W, strain MDH1, active compounds read low 0.99 | locus YKL160W, strain elf1, active compounds read low 0.988 | locus YKR001C, strain vps1, active compounds read low 1.01 | locus YKR026C, strain gcn3, active compounds read low 0.978 | locus YKR091W, strain srl3, active compounds read low 0.988 | locus YLL001W, strain dnm1, active compounds read low 0.991 | locus YLL026W, active compounds read low 0.982 | locus YLL041C, strain sdh2, active compounds read low 0.977 | locus YLR027C, strain aat2, active compounds read low 0.98 | locus YLR039C, strain RIC1, active compounds read low 1.09 | locus YLR058C, strain SHM2, active compounds read low 1 | locus YLR102C, strain apc9, active compounds read low 0.977 | locus YLR113W, strain HOG1, active compounds read low 0.991 | locus YLR221C, strain rsa3, active compounds read low 0.953 | locus YLR258W, strain gsy2, active compounds read low 0.969 | locus YLR262C, strain YPT6 (second series), active compounds read low 1.01 | locus YLR262C, strain YPT6, active compounds read low 1.09 | locus YLR268W, strain sec22, active compounds read low 0.996 | locus YLR320W, strain mms22, active compounds read low 0.971 | locus YLR330W, strain CHS5, active compounds read low 0.995 | locus YLR342W, strain FKS1 (second series), active compounds read low 0.995 | locus YLR342W, strain FKS1, active compounds read low 0.969 | locus YLR357W, strain rsc2, active compounds read low 0.95 | locus YLR370C, strain arc18, active compounds read low 0.977 | locus YLR371W, strain rom2, active compounds read low 0.982 | locus YLR384C, strain iki3, active compounds read low 0.974 | locus YLR418C, strain cdc73, active compounds read low 1.03 | locus YML016C, strain PPZ1, active compounds read low 0.997 | locus YML032C, strain rad52, active compounds read low 0.97 | locus YML120C, strain ndi1, active compounds read low 0.992 | locus YML124C, strain tub3, active compounds read low 0.993 | locus YMR058W, strain fet3, active compounds read low 0.973 | locus YMR078C, strain ctf18, active compounds read low 1 | locus YMR125W, strain sto1, active compounds read low 0.982 | locus YMR129W, active compounds read low 0.986 | locus YMR205C, strain PFK2, active compounds read low 1.01 | locus YMR223W, strain ubp8, active compounds read low 1 | locus YMR231W, strain pep5, active compounds read low 0.951 | locus YMR307W, strain GAS1, active compounds read low 1.15 | locus YNL067W, strain RPL9B, active compounds read low 1.03 | locus YNL071W, strain lat1, active compounds read low 0.989 | locus YNL153C, strain GIM3, active compounds read low 1.04 | locus YNL183C, strain NPR1, active compounds read low 0.977 | locus YNL209W, strain ssb2, active compounds read low 0.992 | locus YNL233W, strain BNI4, active compounds read low 1.02 | locus YNL248C, strain rpa49, active compounds read low 0.976 | locus YNL250W, strain rad50, active compounds read low 0.985 | locus YNL271C, strain bni1, active compounds read low 1.01 | locus YNL298W, strain CLA4, active compounds read low 0.968 | locus YNL307C, strain MCK1, active compounds read low 0.982 | locus YNL322C, strain KRE1 (second series), active compounds read low 1 | locus YNL322C, strain KRE1, active compounds read low 1.01 | locus YNR049C, strain mso1, active compounds read low 0.971 | locus YNR052C, strain pop2, active compounds read low 0.983 | locus YOL012C, strain htz1 1.2 | locus YOL147C, strain pex11, active compounds read low 0.989 | locus YOR001W, strain rrp6, active compounds read low 0.956 | locus YOR061W, strain CKA2, active compounds read low 1 | locus YOR069W, strain VPS5, active compounds read low 0.991 | locus YOR070C, strain gyp1, active compounds read low 0.973 | locus YOR080W, strain dia2, active compounds read low 0.972 | locus YOR083W, strain WHI5, active compounds read low 1 | locus YOR106W, strain vam3, active compounds read low 1.03 | locus YOR136W, strain idh2, active compounds read low 0.984 | locus YOR144C, strain elg1, active compounds read low 0.999 | locus YOR184W, strain ser1, active compounds read low 1.02 | locus YOR231W, strain MKK1, active compounds read low 1 | locus YOR265W, strain rbl2, active compounds read low 0.996 | locus YOR270C, strain vph1, active compounds read low 0.971 | locus YOR290C, strain snf2, active compounds read low 0.967 | locus YOR316C, strain cot1, active compounds read low 0.975 | locus YPL051W, strain arl3, active compounds read low 0.965 | locus YPL078C, strain atp4, active compounds read low 0.995 | locus YPL106C, strain sse1, active compounds read low 0.987 | locus YPL240C, strain hsp82, active compounds read low 0.981 | locus YPL241C, strain CIN2, active compounds read low 1.01 | locus YPL256C, strain CLN2, active compounds read low 0.996 | locus YPR119W, strain clb2, active compounds read low 0.997 | locus YPR141C, strain kar3, active compounds read low 0.984 | locus YPR163C, strain tif3, active compounds read low 0.983 | locus YPR167C, strain met16, active compounds read low 1.01 | strain wtn01, active compounds read low 0.98
